{
  "source": "PubChem BioAssay AID1851",
  "about": "(National Center for Advancing Translational Sciences (NCATS), 2009)",
  "note": "The whole screen tested about 16,000 compounds, of which about 5,800 (36%) were called active. Another 23% or so got no clear call; they are omitted. This is one part of the list. A number with no mark means an inactive call. Calls follow the shape of the dose curve; as a rule, active = well fitted curve in the direction sought with a large enough effect; inconclusive = small, poorly fitted or top-dose-only effect, or effect the other way; inactive = no such curve, though single readings can be large or run the other way. % is scaled to controls: 0 for no effect and ±100 for the full control effect.",
  "data": [
    {"target": "Cytochrome P450 2C19 (Homo sapiens) (UniProt P33261)", "sequence (P33261 whole entry, looked up)": "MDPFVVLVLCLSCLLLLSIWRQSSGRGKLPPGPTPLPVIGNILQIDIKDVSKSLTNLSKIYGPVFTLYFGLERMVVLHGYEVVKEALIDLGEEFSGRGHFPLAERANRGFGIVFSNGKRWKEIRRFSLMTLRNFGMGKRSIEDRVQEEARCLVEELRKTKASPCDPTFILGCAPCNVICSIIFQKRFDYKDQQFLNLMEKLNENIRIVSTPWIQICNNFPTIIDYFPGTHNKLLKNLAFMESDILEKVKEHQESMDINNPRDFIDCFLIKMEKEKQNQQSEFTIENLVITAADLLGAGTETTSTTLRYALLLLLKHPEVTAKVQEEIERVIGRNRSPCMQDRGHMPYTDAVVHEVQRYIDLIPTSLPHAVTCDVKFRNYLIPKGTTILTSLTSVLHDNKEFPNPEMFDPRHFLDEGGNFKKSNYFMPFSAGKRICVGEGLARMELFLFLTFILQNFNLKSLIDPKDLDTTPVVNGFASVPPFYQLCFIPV", "assay": "Cytochrome panel assay with activity outcomes", "details": "recombinant CYP, pro-luciferin dealkylation, luminescence, p450-cyp2c19; series mostly up to 57.1 µM; activity, negative = inhibition: at the top concentration", "values": [
      {"smiles": "O=c1ccn(-c2cccc(C(F)(F)F)c2)nc1-c1ccn(-c2ccccc2F)n1", "AC50": "17.8 µM (active)"},
      {"smiles": "CCOc1[nH]n(-c2ccc(Cl)cc2)c(=O)c1C=Nc1ccc(Cl)cc1", "activity, negative = inhibition": "-3.5%"},
      {"smiles": "COc1ccc(-n2c(=O)c(-c3cc(F)cc(F)c3)nc3cnc(N4CCOCC4)nc32)cc1", "activity, negative = inhibition": "-21.1%"},
      {"smiles": "O=[N+]([O-])c1cccc(-c2nc(-c3ccccc3)c(-c3cccs3)[nH]2)c1", "AC50": "2.51 µM (active)"},
      {"smiles": "COC(=O)CNC(=O)CN1C(=O)N(c2ccc(Cl)cc2)C(N(O)C(=O)Nc2ccc(Cl)cc2)C1(C)C", "note": "(configuration not stated)", "AC50": "14.1 µM (active)"},
      {"smiles": "Cc1ccc(S(=O)(=O)CC#CCOC(=O)c2ccc([N+](=O)[O-])cc2)cc1", "AC50": "7.94 µM (active)"},
      {"smiles": "C=CC[C@@H]1C=C[C@H](O/N=C(\\C)CCN2CCc3nc(CC)c(CC)cc3C2)[C@H](CO)O1", "activity, negative = inhibition": "-14% [at 11.4 µM]"},
      {"smiles": "Cn1ncc(Cl)c1C(=O)Nc1cccnc1", "activity, negative = inhibition": "-28.6%"},
      {"smiles": "CN(C)Cc1ccccc1-c1cc(NCc2cccs2)ncn1", "activity, negative = inhibition": "7.11%"},
      {"smiles": "NC(=S)SCCC(=O)O", "activity, negative = inhibition": "-6.93% [at 11.4 µM]"},
      {"smiles": "Cc1ccc(S(=O)(=O)O[C@H]2C[C@@H](C(C)(C)C)CC[C@@H]2c2ccccc2)cc1", "AC50": "3.16 µM (active)"},
      {"smiles": "Cn1cccc1C(=O)N1CCC2(CC1)CCN(c1cccc(-c3ccccc3)c1)CC2", "activity, negative = inhibition": "-39.8%"},
      {"smiles": "Cn1c([N+](=O)[O-])cnc1COC(N)=O", "activity, negative = inhibition": "-41.3% [at 25.6 µM]"},
      {"smiles": "Cc1cnc(CNc2ncnc3ccc(-c4ccc(N(C)C)cc4)cc23)cn1", "AC50": "15.8 µM (active)"},
      {"smiles": "O=C1c2ccccc2C(=O)N1C[C@]1(C(=O)O)NCCS1(=O)=O", "activity, negative = inhibition": "-9.77% [at 11.4 µM]"},
      {"smiles": "O=C(NNC(=O)C1CC(c2cccnc2)=NO1)Nc1cccc(F)c1", "note": "(configuration not stated)", "activity, negative = inhibition": "34.3%"},
      {"smiles": "CC1(O)c2ccccc2C(=O)N1CCc1ccccc1F", "note": "(configuration not stated)", "AC50": "0.251 µM (active)"},
      {"smiles": "CC(O)(CS(=O)(=O)Cc1ccc(Cl)cc1)C(=O)Nc1cccc(C(F)(F)F)c1", "note": "(configuration not stated)", "AC50": "7.94 µM (active)"},
      {"smiles": "CCOC(=O)c1ccccc1Oc1c(F)c(F)nc(NCCO)c1F", "AC50": "2.51 µM (active)"},
      {"smiles": "COc1ccc(C(=O)NNC(=S)NC(=O)c2ccco2)cc1", "activity, negative = inhibition": "-61.5%"},
      {"smiles": "CC(=O)Nc1ccc(NC(=O)Cn2c(-c3ccc(F)cc3)cnc2SCC(=O)Nc2c(C)cccc2C)cc1", "AC50": "1.58 µM (active)"},
      {"smiles": "CN(C)c1ncc2nc(-c3ccc(Cl)cc3)c(=O)n(C)c2n1", "activity, negative = inhibition": "-8.52%"},
      {"smiles": "CC(C)(SCc1ccccc1)[C@H](N)C(=O)O", "activity, negative = inhibition": "1.45% [at 11.4 µM]"},
      {"smiles": "O=C(O)c1cc2ccccc2c(S(=O)(=O)O)c1O", "activity, negative = inhibition": "23.2% [at 11.4 µM]"},
      {"smiles": "COc1cc(NC(=O)c2cc(Cl)ccc2Cl)ccc1-c1cc2ccccc2oc1=O", "AC50": "0.794 µM (active)"},
      {"smiles": "Cn1cccc1C(=O)N1CCC2(CCCN(c3ccc(-c4ccccc4)cc3)C2)CC1", "activity, negative = inhibition": "-39.1%"},
      {"smiles": "O=c1[nH]c(SCc2c(Cl)c(Cl)c(Cl)c(Cl)c2Cl)nc(=S)[nH]1", "activity, negative = inhibition": "-28.6% [at 11.4 µM]"},
      {"smiles": "CCOC(=O)c1c(NC(=O)Nc2ccccc2)sc(C)c1C", "AC50": "5.01 µM (active)"},
      {"smiles": "CC(C)(C)NC(=S)Nc1ccc(Nc2ccccc2)cc1", "AC50": "4.47 µM (active)"},
      {"smiles": "CCOC(=O)c1cc(C(=O)OCC)cc(-n2cc(O)c(C(=O)OCC)n2)c1", "AC50": "14.1 µM (active)"},
      {"smiles": "CC(=O)N1CCC2(CC1)CN(C(=O)Nc1cccc(C#N)c1)C2", "activity, negative = inhibition": "7.13%"},
      {"smiles": "O=C(O)C[C@@H](C(=O)O)C1c2ccccc2-c2ccccc21", "activity, negative = inhibition": "26.9% [at 11.4 µM]"},
      {"smiles": "CC(C)(C)N(NC(=O)Nc1ccc(Cl)c(Cl)c1)C(=O)c1ccccc1", "AC50": "1.26 µM (active)"},
      {"smiles": "CN(C)Cc1cc(Cl)c(O)c(CN(C)C)c1", "activity, negative = inhibition": "2.46% [at 11.4 µM]"},
      {"smiles": "COc1cc(C2SCCCCCCCCCCSC(c3ccc(O)c(OC)c3)SCCCCCCCCCCS2)ccc1O", "note": "(configuration not stated)", "activity, negative = inhibition": "20.3% [at 11.4 µM]"},
      {"smiles": "CCC(C)OC(=O)C1=C(C)NC(=O)CC1c1ccccc1OC", "note": "(configuration not stated)", "AC50": "2 µM (active)"},
      {"smiles": "C[C@H](C(=O)c1ccncc1)c1ccccn1", "activity, negative = inhibition": "-37.2% [at 11.4 µM]"},
      {"smiles": "C=C1C=C(Br)C2(OCCCO2)[C@H]2OC12", "note": "(some centres not stated)", "activity, negative = inhibition": "18% [at 11.4 µM]"},
      {"smiles": "FC(F)(F)c1ccccc1-c1cc(NCc2cccs2)ncn1", "AC50": "0.794 µM (active)"},
      {"smiles": "CC(C(=O)NCc1ccc2c(c1)OCO2)N1c2cccc3cccc(c23)S1(=O)=O", "note": "(configuration not stated)", "AC50": "0.794 µM (active)"},
      {"smiles": "COc1ccc(CCNc2nc(-c3cccnc3)cs2)cc1OC", "AC50": "1.41 µM (active)"},
      {"smiles": "CC(=O)NS(=O)(=O)c1ccc(NC(=O)NC2CCCCC2)cc1", "activity, negative = inhibition": "-8.77%"},
      {"smiles": "O=[N+]([O-])c1ccc2c(c1)Cc1cc(N=Cc3ccc4c(c3)OCO4)ccc1-2", "activity, negative = inhibition": "-19.5% [at 11.4 µM]"},
      {"smiles": "COc1ccc(S(=O)(=O)N2CC3CCCN3c3ccc(C(F)(F)F)cc32)cc1", "note": "(configuration not stated)", "AC50": "0.562 µM (active)"},
      {"smiles": "Fc1ccc(-c2cnc(-c3cccs3)o2)cc1", "AC50": "6.31 µM (active)"},
      {"smiles": "COc1cccc(NS(=O)(=O)c2ccc3[nH]cc(C(=O)NCCN4CCOCC4)c(=O)c3c2)c1", "AC50": "22.4 µM (active)"},
      {"smiles": "COCC(=O)N1CCC2(CC1)CN(c1ccccn1)C2", "activity, negative = inhibition": "25.7%"}
    ]}
  ]
}
